Results from PubChem BioAssay AID1259421 (Broad Institute, 2018).
“And” between values parts separate entries of the source, which are not always exact repeats. Identical values can stand only once. The whole screen tested about 6,400 compounds, of which about 610 (9.5%) were called active. Cut-off read from the data, not from the text of the source: active = activity change below about -70%; inconclusive = no clear call, values can overlap the other calls; inactive = above that. This excerpt belongs to a sample that is enriched for actives. Where a structure was tested more than once in an assay, its records may differ in their call. Where a SMILES comes first, the peptide text is derived from it. The star is where a group is joined. PhAc = O=C(Cc1ccccc1)*

Test: T. gondii ME49Luc in HeLa cells, luciferase assay, 72 h, no IFN-y (AID 1259421)
Settings: stronger effect = lower value, concentration not given here

Row | Structure (SMILES) | activity change, negative = inhibition
1 | CC(C)C[C@H](NC(=O)[C@@H](COC(C)(C)C)NC(=O)[C@H](Cc1ccc(O)cc1)NC(=O)[C@H](CO)NC(=O)[C@H](Cc1c[nH]c2ccccc12)NC(=O)[C@H](Cc1cnc[nH]1)NC(=O)[C@@H]1CCC(=O)N1)C(=O)N[C@@H](CCCN=C(N)N)C(=O)N1CCC[C@H]1C(=O)NNC(N)=O | 8.64% (inactive)
2 | O=C(Oc1cccc2cccnc12)c1ccccc1 | 9.16% (inactive) and -0.158% (inactive)
3 | O=C1NC(=O)/C(=C\c2ccc(-c3ccc(F)cc3)o2)S1 | 32.3% (inactive)
4 | CS(=O)(=O)Oc1ccc2c(NC(N)=O)c(C(=O)c3ccc(Cl)cc3Cl)oc2c1 | 6% (inactive) and -81.6% (active)
5 | Cc1c(NC(=O)c2cc3c(s2)CCCC3)cccc1-c1cn(C)c(=O)c(Nc2ccc(C3C(=O)N(C)CCN3C)cc2)n1 (centres undefined) | 97.9% (inactive)
6 | CC(=O)c1c(O)cc(O)cc1O | 6.7% (inactive)
7 | Cc1cc(C)c(/C=C2\C(=O)Nc3ccccc32)[nH]1 | 12.4% (inactive) and 24.8% (inactive)
8 | O=C1OC(=O)C2C3CCC(O3)C12 (centres undefined) | -85.1% (active)
9 | CC1(C)C2CC[C@]3(C)C(C(=O)C=C4[C@@H]5C[C@@](C)(C(=O)O)CC[C@]5(C)CC[C@]43C)[C@@]2(C)CC[C@@H]1OC(=O)CCC(=O)O (some centres undefined) | 6.36% (inactive)
10 | NC(=O)c1nc(F)c[nH]c1=O | 2.13% (inactive)
11 | CC(=C(CCOP(=O)(O)O)SC(=O)c1ccccc1)N(C=O)Cc1cnc(C)nc1N | -0.0808% (inactive)
12 | CC12C=CCC1C1CCC3CC(=O)CCC3(C)C1CC2 (centres undefined) | 14.3% (inactive)
13 | CC(Cc1ccc(O)c(O)c1)C(C)Cc1ccc(O)c(O)c1 (centres undefined) | 5.71% (inactive)
14 | O=[N+]([O-])c1cn2c(n1)OC[C@@H](OCc1ccc(OC(F)(F)F)cc1)C2 | -78.6% (active)
15 | Cn1cnc(=N)c2[nH]cnc21 | 11% (inactive)
16 | C#CCN(C)CCCOc1ccc(Cl)cc1Cl | 20.2% (inactive) and 29.2% (inactive)
17 | CCOC(=O)CNC(=O)[C@@H]1CCCN1C(=O)Cc1ccccc1 (PhAc-Pro-Gly-OEt) | 13.8% (inactive)
18 | CC(C)(C)n1nc(-c2cccc3ccccc23)c2c(N)ncnc21 | -64.8% (inactive) and -76.3% (active)
19 | Cc1cc(-c2ccc(N=Nc3ccc4c(S(=O)(=O)O)cc(S(=O)(=O)O)c(N)c4c3O)c(C)c2)ccc1N=Nc1ccc2c(S(=O)(=O)O)cc(S(=O)(=O)O)c(N)c2c1O | -45.6% (inactive)
20 | O=C1CSC(=O)N1 | 20.7% (inactive)
21 | COc1cc(N)c(Cl)cc1C(=O)N[C@@H]1CCNCC1OC (some centres undefined) | 8% (inactive)
22 | CC(=O)N[C@H]1[C@H]([C@H](O)[C@H](O)CO)O[C@](O)(C(=O)O)C[C@@H]1O | 19.2% (inactive)
23 | CC(=O)OCC(=O)[C@@]1(O)CCC2C3CCC4=CC(=O)C=CC4(C)C3[C@@H](O)C[C@@]21C (some centres undefined) | 1.73% (inactive)
24 | CC(=O)OCC(=O)[C@@]1(O)[C@H](C)CC2C3CCC4=CC(=O)C=C[C@]4(C)[C@@]3(F)[C@@H](O)C[C@@]21C (some centres undefined) | -8.27% (inactive)
25 | CCN(CC)Cc1ccc2cc(COC(=O)Nc3ccc(C(=O)NO)cc3)ccc2c1 | -81.2% (active)
26 | O=c1[nH]ccc2c(S(=O)(=O)N3CCCNCC3)cccc12 | 13.8% (inactive) and 2.48% (inactive)
27 | Nc1cc(C(F)(F)F)c(-c2cc(N3CCOCC3)nc(N3CCOCC3)n2)cn1 | -70.3% (active)

Row | Structure (SMILES) | activity change, negative = inhibition
28 | O=C1Cc2cc(Cl)ccc2N1 | 8.1% (inactive)
29 | Nc1ccn(C[C@@H](CO)OCP(=O)(O)O)c(=O)n1 | -60.1% (inactive)
30 | CC(=O)Nc1nnc(S(N)(=O)=O)s1 | 18.1% (inactive) and 14.1% (inactive)
31 | COC(=O)C(Cc1ccc(OCCn2c(=O)sc3cc(C(=O)c4ccccc4)ccc32)cc1)C(=O)OC | 18.5% (inactive)
32 | Cn1[nH]c(=O)c(=O)[nH]c1=S | 14.6% (inactive)
33 | S=P(N1CC1)(N1CC1)N1CC1 | 7.66% (inactive)
34 | O=S(=O)(O)C(F)(F)F.O=S(=O)(O)C(F)(F)F.O=S(=O)(O)C(F)(F)F.[Bi] | 11% (inactive)
35 | COc1ccc(C[C@H](C)NC[C@@H](O)c2ccc(O)c(NC=O)c2)cc1 | 14.6% (inactive) and 0.747% (inactive)
36 | CN(Cc1ccccc1)Cc1ccccc1 | 16.3% (inactive)
37 | CC1=C2C(O)C(=O)OC3CC4C(C)(C)C(=O)C=C[C@]4(C)C(CC1)[C@]23C (some centres undefined) | 9.55% (inactive)
38 | CCOC(=O)C12CC1/C(=N/O)c1ccccc1O2 (centres undefined) | 10.1% (inactive)
39 | Cc1ccc(/C=C2\C(=O)C3(C)CCC2C3(C)C)cc1 (centres undefined) | 2.27% (inactive)
40 | Cc1oncc1C(=O)Nc1ccc(C(F)(F)F)cc1 | 165% (inactive) and 187% (inactive)
41 | Cc1c[nH]c(=O)n(CCCN2CCN(c3ccccc3OCC(F)(F)F)CC2)c1=O | 2.85% (inactive) and 2.68% (inactive)
42 | CC(NC(=O)Cc1cc(F)cc(F)c1)C(=O)NC(C(=O)OC(C)(C)C)c1ccccc1 (centres undefined) | 5.05% (inactive)
43 | C=CC(C)(C)c1[nH]c2ccccc2c1C1C(=O)C(=O)C(c2c[nH]c3c(CC=C(C)C)cccc23)C(=O)C1=O (centres undefined) | 6.09% (inactive)
44 | Oc1c(Cl)cc(Cl)c2cccnc12 | -83.9% (active) and -88% (active) and -90% (active)
45 | COc1ccc(Cc2cnc(N)nc2N)cc1OC | 9.87% (inactive)
46 | CC(=O)Oc1cc2c(c(C)c1OC(C)=O)CC=C1[C@@]2(C)CC[C@@]2(C)C3C[C@](C)(C(=O)O)CC[C@]3(C)CC[C@]12C (some centres undefined) | -93.4% (active)
47 | COc1ccccc1OCC(O)CNC(C)C (centres undefined) | 17.1% (inactive) and 3.92% (inactive)
48 | OC1(c2ccc(Cl)cc2)CCNCC1 | 13.9% (inactive)
49 | NC1=N[C@H]2[C@H](CS[C@H]2CCCCC(=O)O)N1 | 20.2% (inactive)
50 | Cc1ccc2c(c1)C(=O)[C@]1(O)CCN(c3ccccc3)C1=N2 | 7.51% (inactive)
51 | CC(=O)Nc1ccc(S(=O)(=O)Nc2onc(C)c2C)cc1 | 6.51% (inactive)
52 | Cn1cnc2c(NCc3ccccc3)nc(NCCO)nc21 | 10.2% (inactive)
53 | CC12CCC3c4ccc(OC(=O)c5ccccc5)cc4CCC3C1CCC2O (centres undefined) | -15.9% (inactive)
54 | COC(=O)C1=C(C)NC(C)=C(C(=O)OCCN(C)Cc2ccccc2)C1c1cccc([N+](=O)[O-])c1 (centres undefined) | 31.7% (inactive) and 1.2% (inactive)

Row | Structure (SMILES) | activity change, negative = inhibition
55 | COc1ccc(CCN(C)CCCN2CCc3cc(OC)c(OC)cc3CC2=O)cc1OC | 10.1% (inactive)
56 | CN1C2CC(OC(=O)C(CO)c3ccccc3)CC1C1OC12 (centres undefined) | 11.1% (inactive)
57 | Cc1nc(C)c(-c2ccc(C3CCC(CC(=O)O)CC3)cc2)nc1C(N)=O (centres undefined) | 21.5% (inactive)
58 | Cn1cc(C[C@@H](N)C(=O)O)c2ccccc21 | 16% (inactive)
59 | CCCOc1ccc(Br)cc1-c1cc(-c2ccc(Cl)cc2)[nH]c1-c1ccncc1 | -7.79% (inactive)
60 | Nc1cccc2c(=O)[nH][nH]c(=O)c12 | 7.31% (inactive)
61 | CCOC(=O)CCNc1cc(N2CCc3ccccc3CC2)nc(-c2ccccn2)n1 | -57.4% (inactive)
62 | CC(CCC(=O)NCC(=O)O)C1CCC2C3CCC4CC(O)CCC4(C)C3CC(O)C12C (centres undefined) | -5.76% (inactive)
63 | CCOC(=O)[C@@H](N)Cc1ccc(-c2cc(O[C@H](c3ccc(Cl)cc3-n3ccc(C)n3)C(F)(F)F)nc(N)n2)cc1 | -85% (active)
64 | CCCCC(=O)OCC(=O)[C@]1(O)Cc2c(O)c3c(c(O)c2[C@@H](O[C@H]2C[C@H](NC(=O)C(F)(F)F)[C@H](O)[C@H](C)O2)C1)C(=O)c1c(OC)cccc1C3=O | -24.8% (inactive)
65 | COc1cccc2c1C(=O)c1c(O)c3c(c(O)c1C2=O)C[C@@](O)(C(=O)CO)C[C@@H]3OC1C[C@H](N)[C@H](O)[C@H](C)O1 (some centres undefined) | -87.6% (active)
66 | COC(=O)C1=C(C)NC(C)=C(C(=O)NCCCN2CCC(c3ccccc3)(c3ccccc3)CC2)C1c1ccc([N+](=O)[O-])cc1 (centres undefined) | -48.9% (inactive)
67 | CCCCCCCCCCCCCC(=O)OC(C)C | 13.1% (inactive)
68 | OC[C@H]1O[C@H](O[C@H]2O[C@H](CO)[C@@H](O)[C@H](O)[C@H]2O)[C@H](O)[C@@H](O)[C@@H]1O | 7.53% (inactive)
69 | CCCCCCCCCCCCCCCCCCCCCCCCC(=O)O | 11.5% (inactive)
70 | CNC(=O)CN(CCN(CCN(CC(=O)O)CC(=O)NC)CC(=O)O)CC(=O)O.[Gd] | 9.1% (inactive)
71 | CCOc1cc2ncc(C#N)c(Nc3ccc(OCc4ccccn4)c(Cl)c3)c2cc1NC(=O)/C=C/CN(C)C | -78.7% (active)
72 | CCS(=O)(=O)N1CCN(c2ccc(Nc3ncc(C(N)=O)c(NC4CC4)n3)cc2)CC1 | -79.3% (active)
73 | Cc1ncc(-c2ccnc(Nc3ccc(S(C)(=O)=O)cc3)n2)n1C(C)C | -84.5% (active)
74 | CCCC(C)NC(=O)c1ccc(Cl)c(Cl)c1 (centres undefined) | 6.33% (inactive)
75 | CCCCc1nc2cc(/C=C/C(=O)NO)ccc2n1CCN(CC)CC | -75.3% (active) and -94% (active)
76 | Clc1ccc(N/N=C(\c2ccccc2)c2ccccn2)nc1 | 31.4% (inactive)
77 | CC(=O)O[C@@H]1CC2C(C)(C)C(=O)C=C[C@]2(C)C2CC[C@@]3(C)[C@H](c4ccoc4)OC(=O)[C@H]4O[C@]43[C@@]21C (some centres undefined) | 22.1% (inactive)
78 | COc1ccc2c(c1)OCC(Cc1ccc(O)c(OC)c1)C2=O (centres undefined) | -0.0941% (inactive)
79 | CC(=O)N1CCCC1C(=O)O (centres undefined) | 6.22% (inactive)
